Entries with a potency or affinity are not part of this list.

The test system of the first test is Staphylococcus aureus. Conditions: Concentration 32 ug.mL-1;; ASSAY_TEST Inhibition of Bacterial Growth; detection method Absorption (OD600); MEDIA CAMHB; plate type 384well; NBS; CORNING #3640; time 18 hr.
Turning to `CCc1ccccc1Sc1nccn2c(=O)n(CC(=O)Nc3ccc(C)cc3C)nc12`, the Inhibition stood at 10.48%.
As to `Cc1ccc(-n2ccn3c(SC(C)C(=O)Nc4ccc5c(c4)OCCO5)nnc3c2=O)cc1C` (stereo not given), the Inhibition amounted to 12.06%.
Regarding `COc1ccc(-c2cc3c4nnc(SCC(=O)N(C)c5ccccc5)n4ccn3n2)cc1`, the Inhibition is -6.7%.
On to `Cc1cccc(Oc2nccn3c(=O)n(CC(=O)NCCCc4ccccc4)nc23)c1C`, for which the Inhibition is 9.48%.
In the case of `CCOc1ccc(-n2ccn3c(SCC(=O)NCc4cccc(OC)c4OC)nnc3c2=O)cc1`, the Inhibition is recorded as 12.04%.
With `O=C(Cn1nc2c(N3CCOCC3)nccn2c1=O)Nc1cccc(C(F)(F)F)c1`, the Inhibition was determined as 4.69%.
Take `O=c1c2sccc2n2c(=O)n(Cc3ccc(F)cc3)nc2n1CCc1ccccc1`: the Inhibition is reported as 10.13%.
`Cc1ccc(C)c(CN(c2ccc(F)c(F)c2)S(=O)(=O)c2cccn3cnnc23)c1`: the Inhibition is given as 5.14%.
Turning to `O=C(Cn1nc2c3sc(N4CCCC4)nc3ncn2c1=O)Nc1ccccc1Br`, the Inhibition stood at 3.7%.
With `O=C(CSc1nnc2c(=O)n(-c3ccccc3)ccn12)Nc1ccc2c(c1)OCO2`, the Inhibition stood at 8.51%.
Same read-out and setting: the value for `COc1ccc(CNC(=O)Cn2nc3c(N4CCN(c5ccccc5C)CC4)nccn3c2=O)cc1` was 6.39%; that for `COC(=O)c1ccc(CN(c2cccc(C)c2)S(=O)(=O)c2cccn3c(C)nnc23)o1` was 5.77%.
Regarding `Cc1ccccc1CN(c1ccc(C(C)C)cc1)S(=O)(=O)c1cccn2cnnc12`, the Inhibition was 17.72%.
With `COc1ccc(OC)c(NC(=O)Cn2nc3c4cc(-c5ccc(F)cc5)nn4ccn3c2=O)c1`, the Inhibition is given as 7.29%.
Still for that read-out and setting: for `CCc1nnc2c(SCC(=O)Nc3cccc(OC)c3)nc3ccccc3n12` the value was 0.35%.
On to `COc1ccc(OC)c(NC(=O)Cn2nc3ccc(-c4ccc(Cl)cc4)nn3c2=O)c1`, for which the Inhibition came out at 10.25%.
Consider `Cc1cc(C)c(NC(=O)Cn2nc3c4cc(-c5ccc(F)cc5)nn4ccn3c2=O)c(C)c1`, for which the Inhibition is reported as 12.62%.
On to `COc1cc(NC(=O)Cn2nc3c(N4CCCC4)nccn3c2=O)cc(OC)c1`, for which the Inhibition is listed as 5.55%.
As for `Cc1cc2nn(CC(=O)Nc3cc(F)ccc3F)c(=O)n2c(Nc2ccc(F)c(C)c2)n1`, the Inhibition is recorded as -14.31%.
Regarding `CCN(CCCNC(=O)CCc1nnc2ccc(-c3ccc(C)c(C)c3)nn12)c1ccccc1`, the Inhibition is on record as -5.09%.
`O=C(Cn1nc2ccc(-c3ccc(Cl)cc3)nn2c1=O)N1CCN(c2ccccc2F)CC1`: the Inhibition turned out to be 9.33%.
In the case of `Cc1cccc(N(Cc2ccc(F)cc2)S(=O)(=O)c2cccn3c(C)nnc23)c1`, the Inhibition is 15.38%.
Regarding `COc1ccc(-n2ccn3c(SCC(=O)N4CCN(c5ccccc5F)CC4)nnc3c2=O)cc1`, the Inhibition is on record as 7.08%.
Regarding `Cc1ccccc1Nc1cc(C)n2c(=O)n(CCOc3ccc(F)cc3)nc2n1`, the Inhibition is recorded as 13.1%.
On the same count and under the same terms, the value for `COc1ccc(NC(=O)Cn2nc3ccc(-c4ccccc4)nn3c2=O)cc1OC` was 0.84%; that for `O=C(CSc1nc2ccccc2n2cnnc12)Nc1ccc2c(c1)OCO2` was 4.59%.
On to `COc1cc(NC(=O)Cn2nc3c4c5c(sc4ncn3c2=O)CCCC5)cc(OC)c1OC`, for which the Inhibition was 7.91%.
Same read-out and setting: for `COc1cccc(-n2ccn3c(SC(C)C(=O)c4ccc(C)c(C)c4)nnc3c2=O)c1` (stereo not given) the value was 13.98%.
Regarding `O=C(CSc1nnc2c(=O)n(-c3cccc(F)c3)ccn12)N1CCN(c2ccc(F)cc2)CC1`, the Inhibition came to 3.76%.
`COc1ccc(-c2cc3c4nnc(CCC(=O)NCCc5ccccc5)n4ccn3n2)cc1`: the Inhibition came to 6.36%.
Consider `COc1cccc(-n2ccn3c(SCc4ccccc4Cl)nnc3c2=O)c1`, for which the Inhibition worked out at 8.33%.
As for `COc1cc(NC(=O)Cn2nc3c(Oc4ccccc4)nccn3c2=O)cc(OC)c1OC`, the Inhibition was found to be 13.24%.
On the same count and under the same terms, for `COc1ccc(NC(=O)CSc2nc3ccccc3n3c(C(C)C)nnc23)cc1Cl` the value was -3.22%; for `COc1cccc(-n2ccn3c(SCC(=O)c4ccc(Br)cc4)nnc3c2=O)c1`, 12.63%; for `Cc1cc2nn(CC(=O)Nc3cc(F)ccc3F)c(=O)n2c(Nc2ccc(C)c(F)c2)n1`, 0.88%.
Take `COc1cccc(-n2ccn3c(SCC(=O)c4ccc(F)cc4)nnc3c2=O)c1`: the Inhibition is listed as 13.82%.
Take `Cc1ccc(-c2ccc3nn(Cc4cccc(Br)c4)c(=O)n3n2)cc1C`: the Inhibition came out at 9.24%.
Regarding `COc1ccc(NC(=O)Cn2nc3c4cc(-c5cc(C)ccc5C)nn4ccn3c2=O)c(OC)c1`, the Inhibition stood at 3.39%.
The same measure, in the same setting: for `CCCn1c(=O)c2sccc2n2c(=O)n(CC(=O)c3ccc(OC)c(OC)c3)nc12` the value was 7.14%.
Regarding `O=C(Cn1nc2c(SC3CCCCC3)nccn2c1=O)N1CCN(c2ccccc2)CC1`, the Inhibition amounted to 2.31%.

The next test concerns Escherichia coli. Conditions: Concentration 32 ug.mL-1;; ASSAY_TEST Inhibition of Bacterial Growth; detection method Absorption (OD600); MEDIA CAMHB; plate type 384well; NBS; CORNING #3640; time 18 hr.
As to `CCc1ccccc1Sc1nccn2c(=O)n(CC(=O)Nc3ccc(C)cc3C)nc12`, the Inhibition was -10.9%.
Same read-out and setting: for `Cc1ccc(-n2ccn3c(SC(C)C(=O)Nc4ccc5c(c4)OCCO5)nnc3c2=O)cc1C` (stereo not given) the value was -2.85%; for `COc1ccc(-c2cc3c4nnc(SCC(=O)N(C)c5ccccc5)n4ccn3n2)cc1`, -0.99%.
Regarding `Cc1cccc(Oc2nccn3c(=O)n(CC(=O)NCCCc4ccccc4)nc23)c1C`, the Inhibition is -1.44%.
Take `CCOc1ccc(-n2ccn3c(SCC(=O)NCc4cccc(OC)c4OC)nnc3c2=O)cc1`: the Inhibition was -1.13%.
Regarding `O=C(Cn1nc2c(N3CCOCC3)nccn2c1=O)Nc1cccc(C(F)(F)F)c1`, the Inhibition is reported as -2.32%.
On to `O=c1c2sccc2n2c(=O)n(Cc3ccc(F)cc3)nc2n1CCc1ccccc1`, for which the Inhibition was 2.04%.
Take `Cc1ccc(C)c(CN(c2ccc(F)c(F)c2)S(=O)(=O)c2cccn3cnnc23)c1`: the Inhibition was found to be 0.2%.
In the case of `O=C(Cn1nc2c3sc(N4CCCC4)nc3ncn2c1=O)Nc1ccccc1Br`, the Inhibition is reported as -11.75%.
On the same count and under the same terms, the value for `O=C(CSc1nnc2c(=O)n(-c3ccccc3)ccn12)Nc1ccc2c(c1)OCO2` was -2.5%; that for `COc1ccc(CNC(=O)Cn2nc3c(N4CCN(c5ccccc5C)CC4)nccn3c2=O)cc1` was -3.43%; that for `COC(=O)c1ccc(CN(c2cccc(C)c2)S(=O)(=O)c2cccn3c(C)nnc23)o1` was -6.24%.
Consider `Cc1ccccc1CN(c1ccc(C(C)C)cc1)S(=O)(=O)c1cccn2cnnc12`, for which the Inhibition was found to be 2.74%.
The same measure, in the same setting: for `COc1ccc(OC)c(NC(=O)Cn2nc3c4cc(-c5ccc(F)cc5)nn4ccn3c2=O)c1` the value was -2.37%.
With `CCc1nnc2c(SCC(=O)Nc3cccc(OC)c3)nc3ccccc3n12`, the Inhibition is -7.16%.
For `COc1ccc(OC)c(NC(=O)Cn2nc3ccc(-c4ccc(Cl)cc4)nn3c2=O)c1`, the Inhibition is on record as -2.3%.
With `Cc1cc(C)c(NC(=O)Cn2nc3c4cc(-c5ccc(F)cc5)nn4ccn3c2=O)c(C)c1`, the Inhibition stood at 1.69%.
For `COc1cc(NC(=O)Cn2nc3c(N4CCCC4)nccn3c2=O)cc(OC)c1`, the Inhibition is -2.57%.
In the case of `Cc1cc2nn(CC(=O)Nc3cc(F)ccc3F)c(=O)n2c(Nc2ccc(F)c(C)c2)n1`, the Inhibition came out at 0.42%.
On the same count and under the same terms, for `CCN(CCCNC(=O)CCc1nnc2ccc(-c3ccc(C)c(C)c3)nn12)c1ccccc1` the value was -5.52%.
`O=C(Cn1nc2ccc(-c3ccc(Cl)cc3)nn2c1=O)N1CCN(c2ccccc2F)CC1`: the Inhibition is recorded as -0.1%.
With `Cc1cccc(N(Cc2ccc(F)cc2)S(=O)(=O)c2cccn3c(C)nnc23)c1`, the Inhibition is given as -0.37%.
Still for that read-out and setting: for `COc1ccc(-n2ccn3c(SCC(=O)N4CCN(c5ccccc5F)CC4)nnc3c2=O)cc1` the value was -4.94%.
With `Cc1ccccc1Nc1cc(C)n2c(=O)n(CCOc3ccc(F)cc3)nc2n1`, the Inhibition was -3.45%.
Regarding `COc1ccc(NC(=O)Cn2nc3ccc(-c4ccccc4)nn3c2=O)cc1OC`, the Inhibition is -8.27%.
On the same count and under the same terms, the value for `O=C(CSc1nc2ccccc2n2cnnc12)Nc1ccc2c(c1)OCO2` was -3.46%; that for `COc1cc(NC(=O)Cn2nc3c4c5c(sc4ncn3c2=O)CCCC5)cc(OC)c1OC` was -3.63%; that for `COc1cccc(-n2ccn3c(SC(C)C(=O)c4ccc(C)c(C)c4)nnc3c2=O)c1` (stereo not given) was 1.22%.
Turning to `O=C(CSc1nnc2c(=O)n(-c3cccc(F)c3)ccn12)N1CCN(c2ccc(F)cc2)CC1`, the Inhibition was 1.02%.
For the compound `COc1ccc(-c2cc3c4nnc(CCC(=O)NCCc5ccccc5)n4ccn3n2)cc1`, the Inhibition was determined as 2.69%.
On the same count and under the same terms, for `COc1cccc(-n2ccn3c(SCc4ccccc4Cl)nnc3c2=O)c1` the value was -9.75%.
As for `COc1cc(NC(=O)Cn2nc3c(Oc4ccccc4)nccn3c2=O)cc(OC)c1OC`, the Inhibition was determined as 1.16%.
`COc1ccc(NC(=O)CSc2nc3ccccc3n3c(C(C)C)nnc23)cc1Cl`: the Inhibition is given as -5.08%.
On to `COc1cccc(-n2ccn3c(SCC(=O)c4ccc(Br)cc4)nnc3c2=O)c1`, for which the Inhibition is listed as 0.58%.
Turning to `Cc1cc2nn(CC(=O)Nc3cc(F)ccc3F)c(=O)n2c(Nc2ccc(C)c(F)c2)n1`, the Inhibition is -8.4%.
Still for that read-out and setting: the value for `COc1cccc(-n2ccn3c(SCC(=O)c4ccc(F)cc4)nnc3c2=O)c1` was -3.39%; that for `Cc1ccc(-c2ccc3nn(Cc4cccc(Br)c4)c(=O)n3n2)cc1C` was -2.14%; that for `COc1ccc(NC(=O)Cn2nc3c4cc(-c5cc(C)ccc5C)nn4ccn3c2=O)c(OC)c1` was 3.2%.
As for `CCCn1c(=O)c2sccc2n2c(=O)n(CC(=O)c3ccc(OC)c(OC)c3)nc12`, the Inhibition is reported as -1.62%.
In the case of `O=C(Cn1nc2c(SC3CCCCC3)nccn2c1=O)N1CCN(c2ccccc2)CC1`, the Inhibition is 0.18%.

(Values after ChEMBL document CHEMBL4513146, “CO-ADD screening of Karazin Kharkiv National University (Ukraine) compounds”.)
